This excerpt belongs to a sample that is enriched for hits.
Cycloheximide cs: affects cycloheximide protein synthesis inhibition readout, counter-screen; cell reporter, cycloheximide protein synthesis inhibition counterscreen; max response, %; 12% of 300,000 active; in the data active means max response mostly above about 13%, no sharp cut-off; inactive means mostly below about 14%; further: read at 38.3 µM for the half of the compounds with a filed dose; 0% is about no effect
Shiga inhibitor: Shiga toxin inhibition; inhibition, % at 38.7 µM; AID 2315; Vero cells, Shiga toxin protein synthesis inhibition reporter; 9.2% of 290,000 active; in the data active means inhibition mostly above about 28%, no sharp cut-off; inactive means mostly below about 43%; further: 0% is about no effect
MARV entry inh: Marburg virus entry inhibition; Potency, µM (doses to about 37.8 µM), for the others: at the top dose activity change, negative = inhibition, actives largely listed as inhibitors; AID 540276; Marburg virus pseudotyped entry inhibition, cell reporter; 1.8% of 300,000 active; calls by dose curve; tested in HEK293 cells; further: potency means the concentration at half of the fitted maximal effect; on the % scale 0 is the no-effect control and ±100 the full control effect
AMA1 RON2 block: AMA1-RON2 (P. falciparum) interaction inhibition; AlphaScreen AMA1-biotinylated RON2 peptide binding; Potency, µM (top dose mostly 58.2 µM), inactives show at the highest dose activity change, negative = inhibition, actives largely listed as inhibitors; 0.2% of 360,000 active; active means well fitted inhibition curve with a large enough effect; inconclusive means small, poorly fitted or top-dose-only effect; inactive means no such curve, though single readings can be large or run the other way;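 further: potency means the concentration at half of the fitted maximal effect; 0% = vehicle wells and -100% = peptide control; nearly all actives have a fitted effect of over 45% in size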
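AMA1 (3D7) with his tag at 25 nM final met compounds first, then biotinylated RON2 peptide at 25 nM; detection used donor plus acceptor beads, 10 µg/mL apiece, read by AlphaScreen after 30 min at room temperature.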
LASV entry inh: blocks Lassa virus binding to or entry into cells | Lassa virus pseudotype entry inhibition, cell reporter | Potency, µM (highest dose often 37.9 µM), for inactives: at the highest dose activity change, negative = inhibition, actives largely listed as inhibitors | 1.2% of 300,000 active | AID 540256; calls by dose curve; tested in HEK293 cells; further: potency means the concentration at half of the fitted maximal effect; on the % scale 0 is the no-effect control and ±100 the full control effect; nearly all actives have a fitted effect of over 50% in size
* marks the source's active call; other numbers are inactive results; ? = inconclusive; . = not tested or not shown; + = active, no number; ! = not confirmed by another sample; [ ] = dose if it differs, or a comment.

SMILES | Cycloheximide cs | Shiga inhibitor | MARV entry inh | AMA1 RON2 block | LASV entry inh
COC(=O)NC(c1ccc(Cl)cc1)C(C(C)=O)C(=O)OC (stereo not given) | . | . | 13%[14.2 µM] | . | .
O=C1C(=O)N(CCN2CCOCC2)[C@@H](c2ccccn2)/C1=C(\O)c1ccccc1 | . | . | 23% | . | .
Cc1ccc(C(O)Cn2nc(C)cc2C)cc1 (stereo not given) | . | . | . | 15% | .
N#C/C(=C\c1ccc(-c2nc3ccccc3s2)o1)C(N)=O | 38* | 50* | -7% | 10% | ?
Cc1ccc(C)n1-c1ccc(C(=O)O)cc1 | 6 | 18 | 2% | . | .
Cc1ccc(C)c(NC(=O)CCOc2ccccc2)c1 | -1 | -8 | -12%[46.1 µM] | -12% | -6%[46.1 µM]
O=C(Nc1nnc(C2CC2)s1)c1cccs1 | 51* | 100* | . | -2% | .
c1ccc(COc2ccc(OCCCN3CCCC3)cc2)cc1 | 38* | + | 13µM* | -6% | ?
COc1cc(Br)cc(/C=C/c2ccc3cccc(O)c3n2)c1OC | -3 | -2 | . | 106% | .
Cc1ccc(OCCn2nnc3ccccc32)cc1C | 45* | 48* | ? | 9% | ?
O=C(Nc1nnc(SCc2ccccc2)s1)C1=COCCO1 | . | . | ? | 4% | -20%
CCc1ccc2c(c1)C1(NN=C(c3ccc(C)cc3)S1)C(=O)N2 (stereo not given) | 24* | 74* | ? | 22% | 3%
O=C(O)c1ccc(-c2ccc(OS(=O)(=O)c3ccccc3F)cc2)cc1 | 19* | 65* | ? | 0% | .
O=C1CSC(c2cn(-c3ccccc3)nc2-c2cccs2)N1CC1CCCO1 (stereo not given) | -3 | 4 | ? | -12% | -20%
COc1cccc(CNc2nc3ccccc3n2CCN2CCCCC2)c1OC | -1 | 4 | 11µM* | 9% | ?
COC1CCC2(C)C(=CCC3C4CC(O)CC4(C)CCC32)C1 (stereo not given) | . | . | -8% | -6% | 3%
CC1=C/C(=N\NC(=S)NCCc2ccccc2)CC(C)(C)C1 | 23* | 82* | 4%[46.1 µM] | 38% | 6%[46.1 µM]
COc1ccc(/C(N)=N/OC(=O)c2cccs2)cc1 | 41* | 57* | . | -2% | .
COc1ccccc1N1CCN(C(c2ccc(F)cc2)c2nnnn2C(C)C)CC1 (stereo not given) | -7 | -9 | ? | 4% | -14%
CCc1nnc(NC(=O)CCC(=O)NC2CCCCCC2)s1 | -3 | -9 | 3%[46.1 µM] | -3% | 5%[46.1 µM]
CC(C)NC(=O)c1cc(-c2ccc3c(c2)OCO3)on1 | 26* | 104* | ? | -4% | ?
C/C(CC(=O)Nc1ccccn1)=N\NC(=O)c1cnccn1 | 44* | 79* | . | 113% | .
O=C(NC(=S)NCC1CCCO1)c1ccccc1 (stereo not given) | 31* | 34* | ? | 6% | 4%
COCCNC(=O)C(=O)N/N=C(\C)CC(=O)Nc1ccc2c(c1)OCO2 | 12 | 5 | 2%[46.1 µM] | -4% | -4%[46.1 µM]
Cc1ccc(C(=O)NC2CC3CCCC(C2)N3Cc2ccccc2)cc1 (stereo not given) | -2 | 15 | -16% | 24% | -2%
SMILES | Cycloheximide cs | Shiga inhibitor | MARV entry inh | AMA1 RON2 block | LASV entry inh
CC(C)Oc1ccc(C(=O)Nc2ccc(Cl)c(S(=O)(=O)Nc3ccc(Cl)cc3)c2)cc1 | 3 | 13 | ? | -3% | 11µM*
CC(=O)c1cc(NC(=O)c2ccc(C)cc2)c(=O)oc1C | 28 | 72* | ? | 9% | 27%
CCCCN1C(=O)C(=O)N(CC(=O)c2cc(C)n(C3CC3)c2C)C1=O | . | . | 29% | -8% | 4%
C=C(Cl)COc1ccc2c(CCCC)cc(=O)oc2c1 | 25* | 64 | 9%[46.1 µM] | 45% | -19%
Cc1ccc(CNC(=O)CC2Oc3ccccc3NC2=O)cc1 (stereo not given) | . | . | 15%[46.1 µM] | . | .
Cc1ccccc1/C(N)=N/OC(=O)c1ccc(F)cc1 | 47* | 107* | . | 13% | .
CCCCOc1cccc(C(=O)Nc2ccc(NC(=O)c3ccco3)cc2)c1 | -2 | -18 | 3%[46.1 µM] | -7% | .
COc1cc(OC)c(OC)cc1/C=C/C(=O)OCC(=O)Nc1c(C)n(C)n(-c2ccccc2)c1=O | . | . | . | 6% | .
CCCCOc1ccc(N=Nc2ccc(N)nc2N)cn1 | 18* | 29 | . | 10% | .
O=C1Nc2cc(Cl)c(Cl)cc2N(O)N1c1ccccc1 | 30* | 20 | 3% | -4% | 18%
S=C(c1ccc(N2CCCC2)c(Br)c1)N1CCCCC1 | 12* | 17 | 24% | ? | -2%
CC(C)OC(=O)CSc1nnnn1-c1ccc2c(c1)OCCO2 | 35* | 64* | 0% | 1% | 22%
Cc1ccc(NC(=O)c2ccc([N+](=O)[O-])cc2Cl)nc1 | 75* | 125* | ? | -8% | ?
CCCn1c(=N)n(CC(O)COc2cccc(C)c2)c2ccccc21 (stereo not given) | -3 | -11 | 8.2µM* | -9% | -20%
O=c1[nH]c(-c2ccncc2)nc2ccccc12 | -3 | -2 | 11%[46.1 µM] | -13% | 2%
CN(Cc1cccs1)C(=O)Cc1csc(-c2ccccc2)n1 | 47* | 69* | . | 12% | .
COc1ccc(C(=O)O/N=C(\N)c2cccc(C)c2)cc1OC | 36* | 45* | . | 10% | .
CC1=C(C(=O)OCCNC(=O)c2ccccc2O)C(c2ccccc2[N+](=O)[O-])C(C(=O)OCC2CCCO2)=C(C)N1 (stereo not given) | -5 | -14 | ? | ? | 10µM*
CN(C)c1ccc(/C=C/c2nc3ccccc3s2)cc1 | -4 | 12 | 2µM* | -30% | 2.2µM*
COc1ccc(-c2cn3c(C)c(C(=O)N4CCN(c5ccc(F)cc5)CC4)sc3n2)cc1 | -4 | -8 | -1% | -9% | .
COc1ccc(CNC(=O)CC2N=C3c4ccccc4N=C(SCC(=O)Nc4ccc(C(C)C)cc4)N3C2=O)cc1 (stereo not given) | . | . | . | . | -5%[46.1 µM]
COc1cc(/C=C2\C(=O)N(c3cccc(C(=O)O)c3)N=C2C)ccc1OCc1ccccc1 | . | . | . | 0% | .
CCN(CC)C(=O)CN(c1cc2c(cc1OC)oc1ccccc12)S(=O)(=O)c1ccccc1 | -2 | 43 | 10µM* | -7% | ?
CCC(O)c1cc2c(cc1NC(=O)c1cccs1)OCCO2 (stereo not given) | 2 | -8 | ? | -5% | -23%
O=[N+]([O-])c1nn(-c2ccc(Cl)cc2)n(O)c1=NCc1ccccc1Cl | 35* | 74* | 1%[46.1 µM] | -6% | -16%[46.1 µM]
SMILES | Cycloheximide cs | Shiga inhibitor | MARV entry inh | AMA1 RON2 block | LASV entry inh
CC(=O)Nc1ccc(NC(=O)COC(=O)CCc2nc3ccccc3s2)cc1 | 6 | -13 | 9%[46.1 µM] | -9% | -1%[46.1 µM]
CCOC(=O)c1[nH]c(C)c(CCC(=O)Nc2c(C)cc(C)cc2C)c1C | . | . | . | . | 15%[46.1 µM]
Cc1cc(Nc2cc(Cl)ccc2C)n2nc(Cc3ccccc3)nc2n1 | . | . | -5%[46.1 µM] | . | -16%[46.1 µM]
Cc1cccc(CC(C)NC(=O)c2cc(COc3ccc(C)c(C)c3)on2)n1 (stereo not given) | 77* | 98* | 2% | -8% | -19%
CSc1ncccc1-c1nc2ccccc2[nH]1 | 28* | 51 | ? | 23% | 11%
Cc1c(C(=O)Nc2cccc(C#N)c2)sc2nc3n(c(=O)c12)CCCCC3 | . | . | . | . | 23%[46.1 µM]
O=C1NC[C@@H](CCCCN2C[C@H](Cc3ccccc3)N(CC3CCCCC3)C(=O)C2=O)N(CCc2ccccc2)C1=O | . | . | . | 3% | .
N#CCc1cnc2ccccc2n1 | 18* | 69* | -5%[46.1 µM] | 2% | -23%[46.1 µM]
CCCOc1ccc(/C=C/C(=O)NC2CCCCC2)cc1 | 6 | 16 | ? | 4% | ?
CCOc1ccc(NC(=O)CCNC(=O)C2CCN(S(=O)(=O)c3ccccc3)CC2)cc1 | -2 | -4 | . | 2% | .
CC(=O)Nc1ccc2c(c1)OCO2 | 9 | 17 | -19%[46.1 µM] | 14% | -11%[46.1 µM]
CC(C)c1ccc2occ(CC(=O)Nc3ccccc3Cl)c2c1 | . | . | -10%[46.1 µM] | . | 6%[46.1 µM]
